Data published in the supplement of paper PMC11150407.
The whole screen tested about 2,100 compounds, of which about 180 (8.6%) showed an effect of 50% or more. What follows is part of a selection rich in strong results, with near analogues and random picks from the rest.

These molecules were tested on MOLM1 and UCSD/AML1 (averaged) (assay: cell viability relative to DMSO control (POC); higher = less growth inhibition). Conditions: 1 µM; 72 h.
Protocol: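 Primary viability screen in the 3q26 EVI1-high AML cell lines MOLM1 and UCSD/AML1 (1.5e3 cells/well, 384-well), compounds at 1 uM for 72 h. ATP CellTiter-Glo read-out given as percent of viable cells over DMSO control (POC), averaged over duplicates. DMSO was the negative control and 5 uM etoposide the positive control. This mapping covers the MicroSource Spectrum and Selleck anticancer libraries (drug names).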

Q: How did the cell viability turn out when `COC(=O)C(O)c1ccccc1` (stereo unspecified) was run?
A: 106%

Q: Which cell viability does the source give for `O=c1cc(-c2ccc(O)cc2)oc2cc(O[C@@H]3O[C@H](CO)[C@@H](O)[C@H](O)[C@H]3O[C@@H]3OC[C@](O)(CO)[C@H]3O)cc(O)c12` here?
A: 119%

Q: With `COc1ccc2c(=O)c(CC(=O)O)coc2c1` as the molecule, how does the cell viability read?
A: 98.6%

Q: Which cell viability does the source give for `N=C(N)NC(=N)Nc1ccccc1` here?
A: 99.7%

Q: For `O=C(O)c1nc2cc(Cl)c(Cl)cc2nc1O`, which cell viability is on record?
A: 98.3%

Q: With `CC(C)CCC[C@@H](C)[C@H]1CC[C@H]2[C@@H]3CC[C@H]4C[C@H](O)CC[C@]4(C)[C@H]3CC[C@]12C` as the molecule, how does the cell viability read?
A: 110%

Q: `Cc1ccc(S(=O)(=O)C=CC#N)cc1` was tested. Which cell viability did it give?
A: 1.01%

Q: `Cc1ccc(O)c([C@H](CCN(C(C)C)C(C)C)c2ccccc2)c1` was tested. Which cell viability did it give?
A: 92.5%

Q: For `C=CC[S+]([O-])C[C@H](N)C(=O)O` (mixture of isomers), which cell viability is on record?
A: 89.6%

Q: With `CCN(CC)C(=S)SSC(=S)N(CC)CC` [Disulfiram (Antabuse)] as the molecule, how does the cell viability read?
A: 1.33%

Q: Which cell viability does the source give for `CCN(CC)C(=S)SSC(=S)N(CC)CC` here?
A: 5.82%

Q: `CC1=CC(=O)[C@H]2C(C)(C)CCC[C@]2(C)[C@@]1(O)CCc1ccoc1` was tested. Which cell viability did it give?
A: 110%

Q: With `COC(=O)CC[C@@H](C)[C@H]1CC[C@H]2[C@@H]3[C@H](O)C[C@@H]4C[C@H](O)CC[C@]4(C)[C@H]3C[C@H](O)[C@]12C` as the molecule, how does the cell viability read?
A: 95.2%

Q: Which cell viability does the source give for `C[C@@H]1CCN(C(=O)CC#N)C[C@@H]1N(C)c1ncnc2[nH]ccc12` here?
A: 72.1%

Q: With `O=C(O)c1cc(-c2ccc(F)cc2F)ccc1O` as the molecule, how does the cell viability read?
A: 112%

Q: How did the cell viability turn out when `CNC(=O)c1ccccc1Sc1ccc2c(/C=C/c3ccccn3)n[nH]c2c1` [Axitinib] was run?
A: 19.1%

Q: How did the cell viability turn out when `C[C@H]1CC2C3CCC4=CC(=O)C=C[C@]4(C)[C@@]3(F)[C@@H](O)C[C@]2(C)[C@@]1(O)C(=O)COP(=O)(O)O` (stereo partly specified) was run?
A: 72.3%

Q: `COc1c(-c2coc3cc4c(cc3c2=O)CC(OC(C)=O)C(C)(C)O4)ccc2c1C=CC(C)(C)O2` (stereo unspecified) was tested. Which cell viability did it give?
A: 88.7%

Q: With `Fc1cc(-c2cccc3ncc(-c4cnn(C5CCNCC5)c4)nc23)cc(F)c1CN1CCOCC1` as the molecule, how does the cell viability read?
A: 24.6%

Q: For `CCC(C(N)=O)c1ccccc1` (stereo unspecified), which cell viability is on record?
A: 109%

Q: Which cell viability does the source give for `COc1cc(O)ccc1C(C)=O` here?
A: 97.9%

Q: How did the cell viability turn out when `CC(C)=CCC1=C(O)C(=O)c2ccccc2C1=O` was run?
A: 118%

Q: `N[C@@H](CSCSC[C@H](N)C(=O)O)C(=O)O` was tested. Which cell viability did it give?
A: 99.3%

Q: `CN(c1ncccc1CNc1nc(Nc2ccc3c(c2)CC(=O)N3)ncc1C(F)(F)F)S(C)(=O)=O` was tested. Which cell viability did it give?
A: 58.6%

Q: For `CC(=O)NCC(=O)N1[C@@H]2CC[C@H]1c1ccc(Nc3ncc(C(F)(F)F)c(NC4CCC4)n3)cc12`, which cell viability is on record?
A: 20.2%

Q: Which cell viability does the source give for `CS(=O)(=O)c1cccc(CNc2nc(Nc3ccc4c(c3)CCC(=O)N4)ncc2C(F)(F)F)c1` here?
A: 83.3%

Q: For `CC(=O)/C=C\[C@@H]1[C@@]2(C)CCCC(C)(C)C2CC[C@@]1(C)O` (stereo partly specified), which cell viability is on record?
A: 99.2%

Q: Which cell viability does the source give for `COc1cc2c(cc1OC)-c1c(oc3cc(O)cc(O)c3c1=O)CO2` here?
A: 103%

Q: Which cell viability does the source give for `COC1=C(O)C(=O)c2c(cc3oc(C(C)=O)c(O)c3c2O)C1=O` here?
A: 86.8%

Q: How did the cell viability turn out when `CCCCC(=O)Oc1ccccc1C(=O)O` was run?
A: 115%

Q: Which cell viability does the source give for `COC(=O)C[C@H]1C(C)(C)[C@@H](OC(C)=O)[C@@H]2CC3C4CC(=O)O[C@@H](c5ccoc5)[C@]4(C)CCC3[C@@]1(C)C2=O` (stereo partly specified) here?
A: 88.1%

Q: For `Cc1cnc(Nc2ccc(OCCN3CCCC3)cc2)nc1Nc1cccc(S(=O)(=O)NC(C)(C)C)c1`, which cell viability is on record?
A: 13%

Q: Which cell viability does the source give for `CCCCOc1ccc(C(=O)CCN2CCCCC2)cc1` here?
A: 104%

Q: `CC1(C)[C@@H](O)CC[C@]2(C)[C@H]3C(=O)C=C4[C@@H]5C[C@@](C)(C(=O)O)CC[C@]5(C)CC[C@@]4(C)[C@]3(C)CC[C@@H]12` was tested. Which cell viability did it give?
A: 95.5%

Q: With `OCC(O)C(O)C(O)C(O)C(O)CO` (stereo unspecified) as the molecule, how does the cell viability read?
A: 102%

Q: Which cell viability does the source give for `COc1ccc2c(c1)OCC(Cc1ccc(OC)c(OC)c1)C2=O` (stereo unspecified) here?
A: 112%

Q: `COc1ccc2c(c1)OC/C(=C\c1ccc(OC)c(O)c1)C2=O` was tested. Which cell viability did it give?
A: 18.3%

Q: With `COc1ccc2c(c1)OC/C(=C/c1ccc(OC)c(OC)c1)C2=O` as the molecule, how does the cell viability read?
A: 108%

Q: How did the cell viability turn out when `COC(=O)[C@@H]1OC(=O)C2OC23[C@@]1(C)CCC1[C@]2(C)C(C[C@H](O)[C@]13C)C(C)(C)[C@H](OC(C)=O)C[C@@H]2OC(C)=O` (stereo partly drawn) [7beta-HYDROXY-7-DESACETOXYKHIVORINIC ACID, METHYL ESTER] was run?
A: 111%

Q: For `COC(=O)C[C@H]1C(C)(C)C2(O)OC34CC2C(=O)[C@]1(C)C3CC[C@]1(C)C4=CC(=O)O[C@H]1c1ccoc1` (stereo partly drawn) [8beta-HYDROXYCARAPIN, 3,8-HEMIACETAL], which cell viability is on record?
A: 89%

Q: With `CC(C)CC(NC(=O)OCC1c2ccccc2-c2ccccc21)C(=O)O` (stereo in doubt) as the molecule, how does the cell viability read?
A: 105%
